From PubChem BioAssay
ABHD5 PLIN5 PPI = ABHD5-PLIN5 protein interaction inhibition. 0.78% of 360,000 active. Split G. princeps luciferase complementation, luminescence, 4 h. inhibition, % at 4 µM. Q00G26+Q8WTS1;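 active = inhibition above the mean inhibition across every tested compound plus 3 SD, cut at about 22% in these data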;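 also: 0% = DMSO only wells and the 100% control is not disclosed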
HIF-2a block = blocks HIF-2a reporter activity. 786-0 RCC cells HIF-2a reporter, luciferase luminescence, overnight. inhibition, % at 18.8 µM. 0.72% of 360,000 active;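 active = inhibition of the luminescence signal of 40% or more relative to plate controls, in a single-dose primary screen at 18.75 µM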
KKLEB tox = CF airway cell cytotoxicity counter-screen; 0.36% of 360,000 active; KKLEB CF airway cells viability, ATPlite luminescence, overnight; stronger effect = lower value; cells stimulated with P. aeruginosa culture filtrate; activity change (cytotoxicity), % at 5 µM;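 active = corrected activity change at or below -50% at 5 µM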
Peg3 prom inh = inhibitors of Peg3 promoter | HeLa PEG-Prom luciferase reporter, luminescence, overnight | inhibition, % at 20 µM | 1.7% of 360,000 active;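 active = inhibition of at least 50% at 20 µM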
Mdm2 MdmX PPI = disrupts the human Mdm2-MdmX interaction | 3% of 330,000 active | SaOS-2 split-luciferase Mdm2/MdmX complementation, luminescence | inhibition, % at 8 µM | O15151+Q00987;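 active = inhibition of at least 50% at 8 µM in the primary screen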
CF NFkB inh = cystic fibrosis NF-kB activation inhibition; AID 588850; KKLEB NF-kB-GFP reporter, PAF-induced, GFP fluorescence overnight; 0.86% of 360,000 active; inhibition, % at 5 µM;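 active = at least 50% inhibition at 5 µM, scaled per plate between neutral and stimulator controls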;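 also: PAF is a Pseudomonas aeruginosa culture filtrate used as stimulus; plate controls were PAF-stimulated DMSO wells for no effect and unstimulated DMSO wells for full effect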
Numbers without * were called inactive; . = no result shown. Compounds with a hit are over-represented: about 4.6% of the library has one in this group of screens.

SMILES	ABHD5 PLIN5 PPI	HIF-2a block	KKLEB tox	Peg3 prom inh	Mdm2 MdmX PPI	CF NFkB inh
CC(=O)NC(C)c1cc(F)c2cccnc2c1O (stereo not drawn)	-1	7	13	7	22	-35
CC(=O)CSc1nc2ccc(Nc3nc(N4CCOCC4)nc(N4CCOCC4)n3)cc2s1	-6	12	16	11	21	7
CCN(CC)C(=O)c1ccc2sc([C@@H]3O[C@H](CO)[C@H](O)[C@H](O)[C@H]3O)nc2c1	2	3	-4	0	.	13
CCN(CC)C(=O)C1=C(C)N(Cc2ccccc2)C(=O)C(CC(=O)NCCN2CCOCC2)C1 (stereo not drawn)	0	10	1	0	.	-2
O=C(NCCCn1cccn1)c1cc(COc2ccccc2)on1	-1	-199	-14	-244	.	-7
O=C(NN1CCCCC1)NN1CCCCC1	-3	5	-9	2	.	9
COc1cc(Cl)cc(/C=C/c2ccc3cccc(O)c3n2)c1OC	9	-83	-9	-79	49	-25
Cc1cccc(OCC(=O)NCC(=O)N=Nc2c(O)[nH]c3ccc([N+](=O)[O-])cc23)c1	16	1	1	9	-7	-44
Oc1ccc(C[C@H]2CN([C@@H](Cc3cccc(O)c3)CN3CCC[C@@H]3CN3C(=S)NC[C@@H]3Cc3ccccc3)C(=S)N2CC2CCCCC2)cc1	23*	-58	-18	105*	.	48
CC(=O)C1=CCC(c2ccc(C)cc2)N(S(=O)(=O)c2ccc(Cl)cc2)C1 (stereo not drawn)	7	-5	6	15	.	8
C[C@@H]1CCCCO[C@H](CN(C)Cc2ccc(C(F)(F)F)cc2)[C@H](C)CN([C@@H](C)CO)C(=O)c2cc(NC(=O)Cc3ccccc3)ccc2O1	11	-30	-8	50*	.	22
CN1C(=O)c2ccccc2Sc2ccc(NC(=O)NC3CC3)cc21	25*	1	-21	20	15	3
CCS(=O)(=O)c1c([N+](=O)[O-])ncn1C	20	13	12	60*	1	16
O=C(CSc1nc2c(oc3ccccc32)c(=O)n1CC1CCCO1)NCc1ccc(F)cc1 (stereo not drawn)	-1	11	4	16	0	-35
COc1ccccc1CNCCS(=O)(=O)NN1CCOCC1	-28	9	6	-3	17	-1
O=C(Nc1ccc2c(c1)oc1ccccc12)c1ccncc1	22*	-181	21	-116	4	-51
O=C(/C=C/c1ccc(N2CCCCC2)c([N+](=O)[O-])c1)c1ccc(S(=O)(=O)N2CCCC2)cc1	10	21	-18	55*	.	17
CC(=O)C12OC1CC1C3CCC4=CC(=O)CCC4(C)C3CCC12C (stereo not drawn)	10	11	0	-4	0	15
CCn1cc(C(=O)NCc2ccccc2)c(=O)c2cc(F)c(N3CCN(C(=O)c4ccco4)CC3)cc21	2	15	10	68*	24	7
CC(=O)Nc1ccc(S(=O)(=O)N2CCC(NC(=O)C(Cc3cccn3C)NC(C)=O)CC2)cc1 (stereo not drawn)	23*	18	-12	14	-16	2
CC(=C\c1ccccc1)/C=C1/SC(=S)N(CCCC(=O)O)C1=O	-7	91*	22	22	-5	-6
NC(=O)CC(NC(=O)c1cccc(Br)c1)c1ccc(N2CCN(c3ccccn3)CC2)c([N+](=O)[O-])c1 (stereo not drawn)	-9	81*	-14	18	9	-19
CC(C)N1C(=O)/C(=C\c2nc3ccccc3c(=O)[nH]2)c2ccccc21	18	31	2	61*	.	21
CCCn1nnc(NC(=O)/C=C/c2ccco2)n1	-4	-26	-2	-12	0	-15
CCCn1c(N)c(C(=O)CN2CCN(S(=O)(=O)c3cccc(Cl)c3)CC2)c(=O)[nH]c1=O	-6	10	-1	19	13	-13
SMILES	ABHD5 PLIN5 PPI	HIF-2a block	KKLEB tox	Peg3 prom inh	Mdm2 MdmX PPI	CF NFkB inh
C#CCN(C[C@@H]1[C@@H](OC(=O)NC2CC2)[C@@H](OC(=O)NC2CC2)Cn2c(=O)n(CCCCCC)c(=O)n21)S(=O)(=O)c1ccc(C)cc1	-3	11	-8	-4	.	25
O=C(NNC(=O)c1ccc2ccccc2c1)c1cccc(Cl)c1	-8	-65	-3	-34	.	-20
CC1CCCCC1NC(=O)NC(=O)CCl (stereo not drawn)	2	13	-5	55*	33	11
C/C(=N\NC(=O)c1ccc(CSc2nc(C)cc(C)n2)cc1)c1ccco1	-3	11	-95*	9	-13	90*
c1ccc(-c2cc3nc(NCc4cccs4)nc(NCc4ccc5occc5c4)c3s2)cc1	3	-95	-26	64*	.	-1
CCN1C(=O)[C@H]2[C@@H](c3ccc(-c4ccc(OC)cc4)c(OC)c3)N3CCCC[C@@]3(C(=O)OC)[C@H]2C1=O	6	3	-3	11	16	5
COC(=O)c1ccc2c(=O)n(CCCCCC(=O)O)c(=O)[nH]c2c1	-3	11	8	5	-22	2
CCC1(OC(=O)CN(C)C)C(=O)OCc2c1cc1n(c2=O)Cc2cc3c(N)cccc3nc2-1 (stereo not drawn)	-8	13	-56*	39	.	32
O=C1Cn2nnc(-c3ccccc3)c2C2c3ccccc3CCN12 (stereo not drawn)	2	8	12	6	.	-16
CC(C)(C)OC(=O)C[C@@H]1C/C=C\C[C@H](CC(=O)N[C@H](CO)Cc2ccccc2)C(=O)N[C@@H](Cc2c[nH]c3ccccc23)COC1=O	3	20	-6	10	10	4
O=C(CN(C1CCCCC1)S(=O)(=O)c1ccc(F)cc1)NCC1CCCO1 (stereo not drawn)	0	22	-95*	98*	.	91*
O=C(/C=C/c1cc[n+](CC(=O)c2ccc3cccc4c3c2CC4)cc1)c1ccc2cccc3c2c1CC3	23*	12	-36	23	-3	24
COc1ccccc1NC(=O)Nc1nc(C(N)Cc2ccc(C(F)(F)F)cc2)cs1 (stereo not drawn)	-7	4	-2	96*	.	14
Cc1cc(C)cc(NC(=O)CSc2cc(C(=O)c3nccn3C)c3ccccc3n2)c1	3	17	2	41	1	-7
O=C(C(Cl)Cl)N1c2ccccc2OCC1c1ccccc1 (stereo not drawn)	-4	9	4	59*	28	-4
NC1=C(Cl)C(=O)c2ccccc2C1=O	-16	-14	7	-62	.	60*
CCC[C@H]1CC(=O)C=C(c2ccc(OC)cc2)ON1C(=O)OC(C)(C)C	6	-14	-16	-4	.	20
Cc1ccc(OCC(O)Cn2c(=N)n(CCN3CCOCC3)c3ccccc32)cc1 (stereo not drawn)	0	10	-14	-3	-6	-2
CN1CCN(CCCNC(=O)c2ccc(/C=C3/Sc4ccccc4N(Cc4cccc(Cl)c4)C3=O)cc2)CC1	21	14	-20	84*	.	14
CC12CC3(C)CC(C)(C1)CC(C(=O)NCc1cccnc1)(C2)C3	-3	18	9	18	11	-18
